Test results taken from PubChem BioAssay AID603 (National Center for Advancing Translational Sciences (NCATS), 2007).
Hit rate of the full screen: of about 71,000 compounds, about 180 (0.25%) were called active. The list comes from a sample in which actives are over-represented; it also holds similar structures and randomly drawn compounds. A number with no mark means an inactive call. The call rests on the fitted dose curve; in most records, active means well fitted curve in the direction sought with a large enough effect; inconclusive means small, poorly fitted or top-dose-only effect; inactive means flat fitted curve, though single readings scatter.

Tested on: DNA polymerase III holoenzyme (E. coli)
Assay: qHTS Assay for Inhibitors of DNA Polymerase III Holoenzyme System
Settings: reconstituted DNA polymerase III holoenzyme replication, biochemical; series mostly up to 57.1 µM; activity change, negative = inhibition: at the top concentration
Method: NIH Molecular Libraries Screening Centers Network [MLSCN]
NIH Chemical Genomics Center [NCGC]
Assay Provider: Charles McHenry, University of Colorado
E. coli DNA polymerase III holoenzyme complex was assayed for DNA production by fluorescent detection of the double-stranded DNA product with PicoGreen dye. The holoenzyme complex was reconstituted from the following purified protein components: DNA Polymerase III, beta subunit processivity factor, SSB single-stranded DNA binding protein, and Primase. Single-stranded, circular M13Gori was used as a substrate with dNTPs and NTPs also supplied to the substrate reagent. Compounds from the NCGC collection were incubated with the holoenzyme mixture for 15 min at room temperature to allow binding to occur, and then the reaction was started by the addition of substrate. After 30 min incubation at room temperature, PicoGreen solution containing EDTA was added to stop the reaction and to visualize the double-stranded DNA produced. Reaction progress was measured in a ViewLux CCD imager in fluorescence intensity mode by using 480 nm excitation and 540 nm emission filter set.
NCGC Assay Protocol Summary:
Buffer. 50 mM Hepes-KOH, pH 7.5, 5 % Glycerol, 0.02% NP40, 30 mM potassium;
glutamate, 1.5 mM Magnesium Acetate, 16 uM TCEP.
Buffer in columns 3 and 4 as negative control (no enzyme).
Substrate solution: 5 uM each dATP, dGTP, dCTP and TTP, 50 uM each GTP, CTP, UTP and 200 uM ATP, 1.4 nM M13gori (final concentrations).
Enzyme: 154 nM SSB, 2 nM Primase, 1 nM Beta, 0.35 nM Pol III (final concentrations).
PicoGreen/EDTA: 10 mM Tris-HCl, 10 mM EDTA, 5 uM PicoGreen (final concentrations).
Control titration: ChemBridge 5805060 (from 10 mM, then 1:2, in duplicate) was pin-transferred to upper half of column 2.
Three uL of holoenzyme mixture were dispensed to 1536-well Greiner black solid bottom plates. Compounds and controls (23 nL) were transferred via Kalypsys PinTool. The plates were incubated for 15 min at room temperature, and then 1 uL of substrate solution was added to start the reaction. After room temperature incubation for 35 minutes, 1 uL of PicoGreen solution was added to each well and the plates were read 480 nm excitation and 540 nm emission using ViewLux (Perkin-Elmer) High-throughput CCD imager and fluorescence protocol settings.
Keywords: NIH Roadmap, MLSCN, MLI, MLSMR, qHTS, NCGC, DNA Polymerase III, DNAPol3, DNAPoly3, DNA replication targets
On the % scale 0 is the no-effect control and ±100 the full control effect.

SMILES	activity change, negative = inhibition	Potency
CC(C)C[C@@H](CC(=O)N[C@@H](CCC(=O)O)CC(=O)O)NC(=O)[C@@H]1CCCC[C@H]1NC(=O)C[C@@H](NC(=O)C[C@H](Cc1c[nH]c2ccccc12)NC(=O)[C@@H]1CCCC[C@H]1N)C(C)C	1.5%	–
COC(=O)[C@@]1(Cc2ccc(F)cc2)[C@H]2c3cc(C(=O)N(C)C)n(CCc4c[nH]c5ccc(OC)cc45)c3C[C@H]2CN1C(=O)c1ccccc1	-11%	–
CCN1CCCC1CNC(=O)c1cc2c(=O)n(C)c3ccccc3c2n1C (stereo not drawn)	–	25.1 µM (active)
O=C(NCc1cccnc1)c1cn(-c2ccccc2)nc1-c1cccs1	-0.6%	–
COc1ccc(CC(=O)n2nc(-c3cccnc3)nc2N)cc1	-4.3%	–
Cc1noc(C)c1-c1nccc(N2CCOCC2)n1	-4.8%	–
CS(=O)(=O)N1CCC2(CC1)CN(c1ccncc1)C2	-4.4%	–
c1ccc(Nc2n[nH]nc2-c2ccccc2)cc1	-5.3%	–
CN1C(=O)CC(N2CCN(c3ccccn3)CC2)C1=O (stereo not drawn)	4.6%	–
CCOc1ccccc1C1C(C(=O)OC)=CN(C)C=C1C(=O)OC	-3.1%	–
Cc1ccc(N2C(=O)c3oc4ccccc4c(=O)c3C2c2cccnc2)nc1 (stereo not drawn)	-4.1%	–
O=C(CN1CCOc2ccccc21)N1CCC(Cc2ccccc2)CC1	0.5%	–
CN(C)c1ncc2nc(-c3ccc(F)cc3)c(=O)n(Cc3ccc(F)cc3)c2n1	-10.5%	–
O=C(NCc1ccccn1)c1ccc2nc(-c3ccco3)c(-c3ccco3)nc2c1	–	3.98 µM (active)
N#Cc1cccc(-c2ccc3ncnc(NCc4cccs4)c3c2)c1	-0.5%	–
COc1ccccc1NC(=O)C1=C(C)Nc2nnnn2C1c1cccc(Br)c1 (stereo not drawn)	-0.8%	–
CC(=O)Oc1ccccc1C(=O)Nc1ncc([N+](=O)[O-])s1	-1.5%	–
O=C(Nc1c(-c2ccccc2)nc2c(Br)cc(Br)cn12)c1ccco1	-2%	–
CC1CCN(c2oc(-c3ccccc3F)nc2C#N)CC1	-5.5%	–
COc1ccccc1CCn1c(=O)c(-c2cn(C)c3ccccc23)nc2cncnc21	-6.9%	–
Cc1cc(NC(=O)COc2ccc(Cl)cc2Cl)n(CCC#N)n1	-3.1%	–
CCOc1ccc(-c2nnc3ccc(SC)nn23)cc1	-4.6%	–
C/C(=C\c1ccco1)C1Nc2cccc3cccc(c23)N1	–	3.16 µM (active)
N#Cc1ccc(CN2CCCC3(CCN(C(=O)c4ccco4)CC3)C2)cc1	22.9%	–
Nc1nonc1C(=O)NCCc1ccccc1	-6.7%	–
O=c1[nH]c(=O)c2nc3ccccc3nc2[nH]1	-12.6%	–
Cc1c(-c2nn(C)c(=O)c3ccccc23)oc2ccc(F)cc2c1=O	-0.7%	–

SMILES	activity change, negative = inhibition	Potency
CCOC(=O)N1CCN(C(=O)COc2ccc(Br)cc2)CC1	0.2% [at 11.4 µM]	–
O=c1cc(-c2ccc(O)c(O)c2)oc2cccc(O)c12	-19.4%	–
COC(=O)[C@@]1(Cc2ccc(F)cc2)[C@H]2c3cc(C(=O)N4CCCC4)n(C[C@H](O)CO)c3C[C@H]2CN1C(=O)c1ccccc1	0.9%	–
CC(=O)N=c1ncn(CC(COC(C)=O)OC(C)=O)c2nc[nH]c12 (stereo not drawn)	-5.5%	–
O=C(Nc1c2c(nn1-c1ccc(F)cc1)CS(=O)C2)C12CC3CC(CC(C3)C1)C2 (stereo not drawn)	-4%	–
CSc1ccc(S(=O)(=O)NCc2ccc(Cl)cc2)cc1	2.9%	–
Cc1ccnc(N)c1	-0.2%	–
O=C(O)CC(C(=O)O)C(CC(=O)O)C(=O)O (stereo not drawn)	-4%	–
CCC1Oc2ccc(Cl)cc2N(CC(=O)O)C1=O (stereo not drawn)	-1.1%	–
CCOC(=O)c1sc(N(Cc2ccccc2)C(=O)CN2C(=O)CN(C)C2=O)nc1C	5.4%	–
N#C/C=C1\Sc2ccccc2C(=O)N1CC(=O)N1CCN(S(=O)(=O)c2ccccc2)CC1	inactive	–
COc1cccc2cc(C(C)N(CCCN3CCOCC3)C(=O)Nc3ccc(Cl)cc3)oc12 (stereo not drawn)	-0.7%	–
CC(C)c1nnc(NC(=O)C2CCCN2S(=O)(=O)c2ccc(Cl)cc2)s1 (stereo not drawn)	-2.6%	–
O=C(NCc1ccccn1)c1cc2ccccc2oc1=O	-6.4%	–
c1ccc(Cc2nn3c(Cn4cnc5ccccc54)nnc3s2)cc1	-6.2%	–
CC1COC2C(O1)N(S(C)(=O)=O)CCN2S(C)(=O)=O (stereo not drawn)	-5.1%	–
O=C(Cn1nnc(-c2ccc3c(c2)OCO3)n1)NCc1ccco1	-4%	–
CCCC(=O)Nc1c(O)c2ccccc2[nH]c1=O	1.8%	–
COc1ccccc1CNc1ncnc2ccc(-c3c(C)noc3C)cc12	-1.2%	–
CCCCCCN(C(=O)CCCCCN1C(=O)NC(c2ccc(C(F)(F)F)cc2)C(C(=O)OCc2ccccc2)=C1C)C(C(=O)NCCCC)c1ccc(OCC(=O)OC)c(C(=O)OC)c1 (stereo not drawn)	-2.4%	–
COc1cccc(Cn2c(=O)c(-c3cc(F)cc(F)c3)nc3cnc(OC)nc32)c1	-8.3%	–
COCCNc1nc(-n2nc(C)cc2C)nc2sc3c(c12)CCCC3	-2.3%	–
CC(=O)OCC(COC(C)=O)OC(C)=O	6%	–
C[N+](C)(CCCCCC[N+](C)(C)CCCN1C(=O)c2cccc3cccc(c23)C1=O)CCCN1C(=O)c2cccc3cccc(c23)C1=O	–	15.8 µM (active)
O=C(Nc1ccn(Cc2ccc(F)cc2)n1)c1ccncc1	2.3%	–
NS(=O)(=O)c1cc(C(=O)O)c(Cl)c([N+](=O)[O-])c1Cl	-10.9% [at 11.4 µM]	–
